Bioassay records: PubChem, National Center for Advancing Translational Sciences (NCATS)
Compounds with a hit are over-represented: about 7.3% of the library has one in this group of screens.
Vaccinia Venus: inhibitors of vaccinia virus (Venus reporter). Vaccinia virus Venus reporter expression, fluorescence. Potency, µM (top dose mostly 36.5 µM), for the others: at the top dose activity change, negative = inhibition, usual class: inhibitors. actives 0.46% (n = 330,000). AID 720580; calls by dose curve; tested in A549 cells; note: potency is the fitted concentration of half-maximal effect; nearly all actives have a fitted effect of over 30% in size
FMDV antiviral: foot and mouth disease virus antiviral activity. FMDV antiviral cell-based qHTS. Potency, µM (titrated, usually from 57.9 µM), without a hit: at the top dose activity change, negative = inhibition, hits mostly inhibitors. AID 1159524. actives 1.2% (n = 410,000); calls by dose curve; tested in HEK293T cells; note: read-out not given here; potency is the fitted concentration of half-maximal effect; nearly all actives have a fitted effect of over 45% in size
HCV inh: inhibitors of hepatitis C virus infection; Huh7.5.1 HCVcc-Cre infection, luciferase reporter, 44 h; Potency, µM (series often up to 41.8 µM), without a hit: top-dose activity change, negative = inhibition, usual class: inhibitors; actives 3.4% (n = 340,000); AID 651820; active = well fitted inhibition curve with a large enough effect; inconclusive = small, poorly fitted or top-dose-only effect, or another doubt; inactive = no such curve, though single readings can be large or run the other way; note: potency is the fitted concentration of half-maximal effect
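Luciferase read-out (15 sec integration) after a 15 min room-temperature substrate step quantifies HCVcc-Cre infection. Cells, 1,000 per well, had compound added 4 h post-plating, then virus at ~0.5 moi, and were cultured 44 h.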
VACV mCherry inh: vaccinia inhibition (mCherry reporter) | Vaccinia virus mCherry reporter infection, fluorescence | Potency, µM (top dose mostly 36.5 µM), for inactives: top-dose activity change, negative = inhibition, most hits filed as inhibitors | actives 0.63% (n = 310,000) | AID 720579; calls by dose curve; tested in A549 cells; note: potency is the fitted concentration of half-maximal effect; nearly all actives have a fitted effect of over 35% in size
HCMV inh: human cytomegalovirus inhibition; HFF cells, HCMV-luciferase reporter, 72 h; hits give low values; activity change, negative = inhibition, % at 57.5 µM; actives 4.5% (n = 410,000); in the data active = activity change below about -60%; inconclusive = no clear call, values can overlap the other calls; inactive = above about -39%
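Two-dose cell screen: HFF monolayers treated with compounds and infected with luciferase-expressing HCMV at 1 PFU/cell, 72 h at 37C, then lysed for luciferase measurement.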
The depositor's hits bear a star; i = inactive; ? = inconclusive; / = no result shown; [ ] = remark or other dose. % is set by controls: 0 for no effect and ±100 for the full control effect.

SMILES	Vaccinia Venus	FMDV antiviral	HCV inh	VACV mCherry inh	HCMV inh
CCOC(=O)c1cc2c(=O)n3ccccc3nc2n(CC(C)C)c1=NC(=O)COc1ccc(Cl)cc1	-17%	-4%	/	-24%	13
Cc1ccc(C(=O)NNC(=O)c2cccc(S(=O)(=O)N3CCOCC3)c2)cc1	/	-8%	15%	/	2
c1ccc2c(-c3cc(NCc4ccncc4)n4nccc4n3)cccc2c1	6%	0%	/	-1%	13
Oc1ccccc1/C=N/NC(=S)NCCc1ccccc1	-19%	12%	11µM*	?	-70*
O=C(NN=Cc1ccccc1C(=O)O)c1cccc(S(=O)(=O)Nc2cccc(C(F)(F)F)c2)c1	/	0%	26%	/	15
CC(C)(CO)N1CCN(C(=S)Nc2ccccc2)CC1	-2%	22µM*	7%	i	-9
COCOc1ccc(-c2ncc(OC)nc2NC(=O)c2ccsc2)cc1	13%	-24%	/	29%	19
O=C1Nc2ccccc2/C1=C/c1ccccc1F	-24%	-10%	?	-10%	18
COc1ccc2nc(NC(=O)c3cc(S(=O)(=O)N4CCOCC4)ccc3C)sc2c1	?	-28%	22µM*	/	-5
CCC(CO)Oc1cc(NCc2ccccc2F)c2ncn(C(C)C)c2c1 (centres undefined)	-13%	-4%	?	-28%	12
Cc1ccsc1-c1nc(CSCC(=O)N2CCN(c3ccccc3)CC2)c(C)o1	-19%	?	?	?	6
N#CC(=C1C=CC(=NO)C(Cl)=C1)c1ccccc1	-10%	-5%	/	1%	-98*
CS(=O)(=O)Nc1cccc(C(=O)CC2(O)C(=O)Nc3ccccc32)c1 (centres undefined)	/	-2%	10%	/	-68*
CCc1ccc(C(=O)Cn2ncc(Cl)c(Cl)c2=O)cc1	4%	?	?	/	-107*
CCOC(=O)c1c(NC(=O)C2CCN(S(=O)(=O)c3cccs3)CC2)sc(C)c1C	-16%	-17%	-6%	/	23
CCC(=O)Nc1ccc2nc(SCCOc3ccccc3)sc2c1	-12%	-4%	/	i	-63*
C[C@H](NCc1c[nH]c2ccccc12)c1ccccc1	/	41%	4%	/	9
O=C(CC1(CC(=O)N2CCOCC2)CCCC1)Nc1ccccc1	/	-14%	11%	/	0
CC(C)(C)N1C(=O)c2ccccc2NC(=O)N1Cc1ccc(Br)cc1	?	-6%	-1%	i	-65*
O=C1C(c2ccc(F)cc2)N(CCc2ccc(Cl)cc2)C(=O)CN1C1CCCCCC1 (centres undefined)	-4%	-23%	/	-7%	-82*
c1ccc2oc(-c3ccc(Nc4nc(N5CCOCC5)nc(N5CCOCC5)n4)cc3)nc2c1	-10%	0%	?	i	-23
Cc1c(F)cccc1NC(=O)CCCCCC1NC(=O)NC1C (centres undefined)	-7%	44%	14%	-11%	-71*
CCN(CC)CC(O)CN1c2ccccc2Sc2ccccc21 (centres undefined)	-25%	-10%	22µM*	?	/
COc1ccc(CC(=O)Nc2cc(Cl)ccc2N2CCCC2)cc1	-11%	-9%	?	-21%	-63*
CN(CC(=O)Nc1ccc(F)cc1)C(=O)c1cccc(S(=O)(=O)N2CCN(c3ccc(F)cc3)CC2)c1	?	?	8.9µM*	?	-63*
SMILES	Vaccinia Venus	FMDV antiviral	HCV inh	VACV mCherry inh	HCMV inh
CC1Cc2cc(S(=O)(=O)N3CCC(C(=O)N(C)Cc4ccccc4)CC3)ccc2N1C(=O)C1CC1 (centres undefined)	/	?	5.6µM*	/	-25
C=CCOC(=O)C1=C(C)NC(SCC(=O)Nc2ccc(C)c(Cl)c2)=C(C#N)C1c1ccco1 (centres undefined)	?	-12%	6.3µM*	?	?
Cc1ccc(C(=O)NC2CCCCC2)cc1	-26%	/	6%	-21%	111
CN(C)c1nc2cc(Cl)ccc2cc1CN(Cc1ccc2c(c1)OCO2)C(=O)c1ccoc1	-2%	6%	/	-9%	/
O[C@H]1C[C@H](c2ccccc2)N(Cc2cccs2)C[C@@H]1n1cc(-c2ccc(F)cc2)nn1	?	0%	/	?	-64*
O=C(NCCc1csc(-c2ccccc2)n1)c1ccco1	-5%	-6%	-30%	-14%	-19
CCN(CC)c1ccc(NC(=O)c2cc(CN3CCCC3)on2)c(C)c1	-10%	-31%	/	-8%	-26
CN(C)c1ccc(C(=O)c2ccccc2)cc1	/	20%	-23%	/	41
Cc1ccc2nc(C(Cl)(Cl)Cl)nc(N/N=C/c3ccc([N+](=O)[O-])cc3)c2c1	4%	22µM*	?	i	-28
Cc1c(NC(=O)c2ccc(-c3cccc([N+](=O)[O-])c3)o2)cccc1-c1nc2cc(Cl)ccc2o1	1%	48%	/	-3%	36
O=C1C=C(N2CCOCC2)c2ccccc2C1=O	11µM*	?	?	?	-97*
CN1C(=O)c2ccccc2Sc2ccc(NC(=O)Cc3c(F)cccc3Cl)cc21	-29%	-29%	/	-25%	-82*
O=C(Cn1cc[n+](Cc2ccccc2)c1)c1ccc([N+](=O)[O-])cc1	-14%	-30%	?	?	?
CCOC(=O)C(CC)(CC)C(=O)/C=C/c1cccc(Br)c1	-26%	22µM*	?	?	-75*
O=C1Nc2ccccc2/C1=C\c1cccn1-c1ccc(OC(F)(F)F)cc1	/	?	0.56µM*	/	-22
COc1cc(NC(=S)NC(=O)c2ccccc2C)ccc1NC(=O)c1cccs1	-25%	-12%	2µM*	?	-1
Cn1c(=O)c2c(nc(Cl)n2CC(=O)NC2(C#N)CCCCC2)n(C)c1=O	-2%	-15%	5%	-8%	-101*
O=C(c1ccccc1)c1nn(-c2ccc(Cl)cc2)c(=O)cc1C(F)(F)F	-16%	28µM*	6.3µM*	?	-104*
O=[N+]([O-])c1ccc(N2CCCCCC2)c([N+](=O)[O-])c1	/	-16%	?	/	40
CCC(C)NC(=O)C1CCC(=O)N(c2ccc3c(c2)OCO3)C1c1ccc(OC)cc1 (centres undefined)	-13%	-16%	-4%	-22%	-62*
